In PubChem BioAssay one finds composite z-score, z-score and composite Z-score data, which are given here for five compounds.

Calls of active or inactive are those of the source.

For experiment [1], the system named is Human papillomavirus type 1a protein E7 (residues 44-93). In words: small molecules binding HPV E7 44-93 – biochemical, small-molecule microarray, residues 44-93, 635 nm fluorescence, primary screen (AID 1108).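 Further: E7 fragment applied at 1 µg/mL in TBST for 1 h at 4 C; score combines spot fluorescence with its signal to noise ratio.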 To be noted: fluorescence 635 nm, higher = more signal.
The nature of experiment [2]: hepatitis C replication reporter changes, two-sided – Huh7 cells, luciferase reporter, HCV replication inhibitor project, primary screen (AID 1109).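 Further: huh7 hepatoma cells harbouring a luciferase neomycin HCV replicon reporter; luciferase luminescence as measure of HCV replicon replication; test concentration not given here.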 The following applies: Huh7 HCV replicon luciferase reporter, 48 h; higher = more signal. In general terms: A reporter such as luciferase makes a cellular process visible.
Experiment [3] concerns the target Left-right determination factor 2 (Homo sapiens) (UniProt O00292). In words: small molecules binding LEFTY2 protein – biochemical, small-molecule microarray, 635 nm fluorescence scan, primary screen (AID 1110). The following applies: higher = more signal.
The target in experiment [4] is Calmodulin-1 (Homo sapiens) (UniProt P0DP23). The experiment is described as follows: small molecules binding calmodulin-1 with EGTA – biochemical, small-molecule microarray, Cy5-labelled CALM1, profiling panel (AID 1111).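 Further: labelled calmodulin applied in Tris saline Tween buffer holding calcium plus EGTA and DTT.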 The following applies: Cy5-CALM1 binding fluorescence, higher = more signal.
Experiment [5] has the same target. In words: small molecules binding Ca-loaded calmodulin-1 – biochemical, small-molecule microarray, Cy5-labelled CALM1, plus calcium, artefact control for SMM control-protein annotation, profiling panel (AID 1112).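 Further: score merges spot fluorescence with signal to noise from triplicate slides.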 The following applies: Cy5-CALM1 binding fluorescence, higher = more signal.
Experiment [6] is described as follows: probe aWnt5a binding to arrayed compounds – biochemical, biotinylated probe, 635/667 nm fluorescence, primary screen (AID 1113).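 Further: score merges 667 nm fluorescence intensity with signal-to-noise per printed feature.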 To be noted: small-molecule microarray, higher = more signal.
Experiment [7] in a line: probe aShh binding to arrayed compounds – biochemical, biotinylated probe, 635/667 nm fluorescence, primary screen (AID 1114).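 Further: probe is biotin-labelled aShh protein from a stem cell growth factor screen; measures binding of labelled protein to compounds printed on the slide; score merges feature fluorescence at 667 nm with signal-to-noise.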 To be noted: small-molecule microarray, higher = more signal.
The nature of experiment [8]: probe aNog binding to arrayed compounds – biochemical, biotinylated probe, 635/667 nm fluorescence, primary screen (AID 1115).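 Further: probe is biotinylated aNog protein used at 0.15 µg/mL for 1 h at 4 C; z-score combines 667 nm fluorescence of each spot with its signal to noise.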 The following applies: small-molecule microarray, higher = more signal.
The target of experiment [9] is Torsin-1A-interacting protein 1 (Homo sapiens) (UniProt Q5JTV8). In words: compound microarray binding of lysate hLAP1 – cell lysate, small-molecule microarray, COS7 lysate, 635/667 nm fluorescence, primary screen (AID 1116). The following applies: 635 nm fluorescence, higher = more signal.
In experiment [10] the target is Alpha-bungarotoxin (Bungarus multicinctus) (UniProt P60615). The experiment is described as follows: compounds binding labelled alpha-BTX control protein – biochemical, small-molecule microarray, Alexa647 label, 635/667 nm fluorescence, artefact control for SMM control protein annotation, profiling panel (AID 1117). To be noted: alpha-BTX-A647 binding fluorescence, higher = more signal.

In the next experiment the target is Albumin (Bos taurus) (UniProt P02769). The experiment is described as follows: compounds binding labelled BSA control protein – biochemical, small-molecule microarray, Alexa647 label, 635/667 nm fluorescence, artefact control for SMM control protein annotation, profiling panel (AID 1118).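 Further: score merges 667 nm emission intensity and signal-to-noise per printed compound spot.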 To be noted: BSA-A647 binding, fluorescence 635 nm, higher = more signal.
Experiment [11] can be described thus: probe aXIP binding to arrayed compounds – biochemical, NeuroSMM set, 635/667 nm fluorescence, primary screen (AID 1119).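 Further: probe is the protein aXip251-270 applied at 1 µg/mL to compound-printed slides; binding of probe to printed compounds measured as 667 nm fluorescence plus signal to noise.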 To be noted: small-molecule microarray, higher = more signal, called active from +8 up or from −8 down.
Experiment [12] is described as follows: probe aNOTCH3 binding on compound microarray – biochemical, small-molecule microarray, 635/667 nm fluorescence, primary screen (AID 1120).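 Further: probe is a biotin-tagged antibody raised against NOTCH3 rather than NOTCH3 protein; score merges spot fluorescence near 667 nm with spot signal to noise.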 The following applies: higher = more signal.
The nature of experiment [13]: probe aNOTCH2 binding on compound microarray – biochemical, small-molecule microarray, 635/667 nm fluorescence, primary screen (AID 1121).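 Further: score merges feature fluorescence read at 667 nm with its signal to noise.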 The following applies: higher = more signal.
Experiment [14] addresses Carbonic anhydrase 2 (Homo sapiens) (UniProt P00918). The experiment is described as follows: compounds binding carbonic anhydrase 2 – biochemical, small-molecule microarray, Alexa647-labelled CAII, profiling panel (AID 1122). To be noted: CAII-A647 binding fluorescence, higher = more signal.
A short description of experiment [15]: COS7 lysate on small-molecule microarray, probe aHis, 635 nm (AID 1123).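 Further: z-score combines 667nm fluorescence intensity with signal-to-noise per printed compound spot.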 The following applies: COS7 cell lysate, fluorescence, higher = more signal.
A short description of experiment [16]: probe aLAP1 signal on lysate-treated microarray – cell lysate, small-molecule microarray, COS7 lysate, primary screen (AID 1124).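 Further: lysate comes from COS7 cells expressing LAP1 and is applied at 0.3 µg/mL; score merges spot fluorescence near 667 nm with signal-to-noise over triplicate slides.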 The following applies: probe aLAP1, fluorescence, higher = more signal.
Another experiment concerns Sam68 (KHDRBS1). The experiment is described as follows: compounds binding KHDRBS1 protein – biochemical, small-molecule microarray, 635 nm fluorescence, primary screen (AID 1125).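 Further: score merges 667 nm channel intensity with signal to noise over triplicate slides.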 To be noted: higher = more signal.
Experiment [17] has as its system Chordin-like protein 2 (CHRDL2). In words: compounds binding chordin-like 2 – biochemical, small-molecule microarray, 635 nm fluorescence, primary screen (AID 1126).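 Further: printed compound slides probed with Chrdl2 protein at 4 µg/mL for 1 h at 4 C; score merges 667 nm emission intensity with signal to noise over three replicate slides.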 To be noted: fluorescence 635 nm, higher = more signal.
Experiment [18] addresses Concanavalin-A (Canavalia ensiformis) (UniProt P02866). The experiment is described as follows: compounds binding concanavalin A lectin – biochemical, small-molecule microarray, Alexa647 label, 635 nm, artefact control for SMM control protein annotation, primary screen (AID 1127).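 Further: z combines 667 nm emission intensity with signal-to-noise across three replicate slides.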 The following applies: ConA-A647 binding fluorescence, higher = more signal.

Chain of Left-right determination factor 2 (Homo sapiens) (O00292 whole entry, looked up): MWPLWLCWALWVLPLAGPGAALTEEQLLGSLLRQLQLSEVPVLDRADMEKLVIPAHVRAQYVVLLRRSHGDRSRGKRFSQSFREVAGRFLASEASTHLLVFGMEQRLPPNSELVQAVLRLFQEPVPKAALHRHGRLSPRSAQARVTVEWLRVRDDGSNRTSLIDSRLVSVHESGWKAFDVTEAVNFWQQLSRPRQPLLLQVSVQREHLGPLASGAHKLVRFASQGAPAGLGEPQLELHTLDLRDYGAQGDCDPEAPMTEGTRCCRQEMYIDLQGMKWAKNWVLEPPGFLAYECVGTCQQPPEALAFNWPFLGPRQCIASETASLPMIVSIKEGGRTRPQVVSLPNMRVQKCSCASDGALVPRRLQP
Chain of Albumin (Bos taurus) (P02769 whole entry, looked up): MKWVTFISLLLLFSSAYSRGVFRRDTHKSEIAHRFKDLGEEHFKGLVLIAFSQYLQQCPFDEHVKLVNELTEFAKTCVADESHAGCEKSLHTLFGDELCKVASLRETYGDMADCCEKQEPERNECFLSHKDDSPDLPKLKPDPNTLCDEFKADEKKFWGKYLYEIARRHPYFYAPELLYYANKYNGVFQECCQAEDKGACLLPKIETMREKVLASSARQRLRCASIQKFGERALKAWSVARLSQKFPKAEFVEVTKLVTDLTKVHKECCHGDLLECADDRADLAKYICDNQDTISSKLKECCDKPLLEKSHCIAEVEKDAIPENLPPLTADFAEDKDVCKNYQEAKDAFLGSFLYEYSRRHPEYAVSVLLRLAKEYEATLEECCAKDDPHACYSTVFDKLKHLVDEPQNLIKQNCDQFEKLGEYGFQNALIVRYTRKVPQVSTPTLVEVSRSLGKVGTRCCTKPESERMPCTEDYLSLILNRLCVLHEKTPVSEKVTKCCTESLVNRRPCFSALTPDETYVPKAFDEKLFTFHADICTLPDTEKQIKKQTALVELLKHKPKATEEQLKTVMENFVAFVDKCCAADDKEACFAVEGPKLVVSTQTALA
Chain of Alpha-bungarotoxin (Bungarus multicinctus) (P60615 whole entry, looked up): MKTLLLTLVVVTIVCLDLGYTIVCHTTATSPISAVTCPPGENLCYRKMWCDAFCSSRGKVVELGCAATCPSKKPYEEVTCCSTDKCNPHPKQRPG
Chain of Torsin-1A-interacting protein 1 (Homo sapiens) (Q5JTV8 whole entry, looked up): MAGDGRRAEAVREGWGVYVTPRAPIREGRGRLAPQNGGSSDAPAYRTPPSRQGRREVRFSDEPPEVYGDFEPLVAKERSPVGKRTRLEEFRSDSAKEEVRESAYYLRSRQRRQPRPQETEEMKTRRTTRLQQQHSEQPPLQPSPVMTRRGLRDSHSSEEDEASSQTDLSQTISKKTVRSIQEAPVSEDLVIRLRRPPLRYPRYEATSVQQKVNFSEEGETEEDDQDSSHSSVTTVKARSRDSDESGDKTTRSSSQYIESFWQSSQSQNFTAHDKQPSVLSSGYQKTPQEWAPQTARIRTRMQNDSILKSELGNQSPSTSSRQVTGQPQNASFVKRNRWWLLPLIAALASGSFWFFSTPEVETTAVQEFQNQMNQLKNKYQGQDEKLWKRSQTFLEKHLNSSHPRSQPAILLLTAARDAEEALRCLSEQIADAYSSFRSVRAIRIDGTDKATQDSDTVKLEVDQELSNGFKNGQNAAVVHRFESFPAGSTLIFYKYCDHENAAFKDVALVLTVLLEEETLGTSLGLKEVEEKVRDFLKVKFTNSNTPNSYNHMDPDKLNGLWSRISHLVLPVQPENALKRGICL
Chain of Concanavalin-A (Canavalia ensiformis) (P02866 whole entry, looked up): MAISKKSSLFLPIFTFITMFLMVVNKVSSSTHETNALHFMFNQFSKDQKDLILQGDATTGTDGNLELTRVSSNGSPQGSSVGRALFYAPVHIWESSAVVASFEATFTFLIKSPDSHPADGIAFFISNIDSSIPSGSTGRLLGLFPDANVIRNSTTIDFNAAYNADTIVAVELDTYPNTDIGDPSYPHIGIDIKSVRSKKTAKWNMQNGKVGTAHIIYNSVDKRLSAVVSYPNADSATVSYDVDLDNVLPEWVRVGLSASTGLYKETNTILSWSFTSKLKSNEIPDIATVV

In the case of `C[C@H]1C2[C@H](Cc3ccccc3)NC(=O)[C@]23C(=O)NCC(=O)N2CCC[C@H]2C(=O)NC/C=C/CCC/C=C/C3[C@@H]2O[C@]12C` (stereo not given in full), the composite z-score in [1] is -0.484; in experiment [3] it was -0.693; in experiment [4] it was -0.738; in experiment [5] it was -1.2; in [6], -0.0075; in [7], -0.138. In addition, the composite z-score in experiment [8] was -0.387; in experiment [9], -0.106; in experiment [10], -0.65; with Albumin (Bos taurus) it was -0.677; in experiment [12] it was -0.136; in experiment [13] it was -0.179. Further, the composite z-score is -0.17 in experiment [14]; -0.18 in experiment [15]; 0.053 in [16]; -1.51 with Sam68 (KHDRBS1); -0.143 in experiment [17]; -1.27 in experiment [18]. In [2], this compound showed a z-score of 0.478. Moreover, the composite Z-score in [11] was -0.695 (inactive).

For `CC(C)Cc1ccc(CN2CC[C@@H](N)C2)cc1`, the composite z-score in [1] was -2.06; in [3], -0.669; in [4] it was -0.387; in experiment [5], 0.36; in experiment [6] it was -0.274; in [7] it was -0.147. Also, the composite z-score was 0.023 in [8]; -1.24 in experiment [9]; -0.118 in experiment [10]; -0.275 with Albumin (Bos taurus); -0.152 in [12]; -0.205 in experiment [13]. Also, the composite z-score in experiment [14] is -0.501; in [15], -0.304; in experiment [16], -0.485; with Sam68 (KHDRBS1), -1.62; in experiment [17], -0.629; in experiment [18], -0.732. Further, in experiment [2], the z-score was -4.41. The composite Z-score in experiment [11] was -0.536 (inactive).

As for `C=CCN(Cc1ccccc1)C(=O)C(c1cccs1)N(C(=O)/C=C\C(=O)O)c1ccc(CCOCCO)cc1` (stereo not given), the composite z-score in [1] was -0.774; in experiment [3], -2.57; in [4] it was -0.722; in [5], 0.665; in [6], -0.191; in [7], -0.138. The composite z-score in experiment [8] is -0.242; in experiment [9], -0.678; in [10], -1.84; with Albumin (Bos taurus) it was 0.955; in [12], -0.416; in experiment [13], -0.135. In addition, the composite z-score is 0.864 in experiment [14]; -0.691 in experiment [15]; -0.679 in experiment [16]; -1.33 in the experiment on Sam68 (KHDRBS1); -2.25 in experiment [17]; -0.931 in experiment [18]. The compound further registered a z-score in experiment [2] of 0.386. The composite Z-score in experiment [11] was 0.0165 (inactive).

Turning to `COCCCNC(=O)[C@@]1(Cc2ccccc2CN=[N+]=[N-])N=C(c2ccc(OCCCO)cc2)O[C@H]1c1ccccc1CN=[N+]=[N-]`, the composite z-score in experiment [1] was 1.37; in experiment [3], -0.443; in experiment [4], 1.36; in experiment [5], 0.875; in experiment [6] it was 0.173; in experiment [7], 0.311. Besides, the composite z-score in experiment [8] is -0.69; in [9], 0.852; in experiment [10], 1.84; with Albumin (Bos taurus) it was 1.02; in [12], 0.459; in experiment [13], -0.0438. Further, the composite z-score is 0.594 in experiment [14]; 2.58 in [15]; 0.574 in experiment [16]; 1.29 with Sam68 (KHDRBS1); -1.13 in experiment [17]; 0.972 in experiment [18]. Also, the z-score in [2] is -3.39. The composite Z-score in experiment [11] is 0.585 (inactive).

`COc1ccc(NN2C(C(O)c3ccc(N(C)C)cc3)C=CC3C(=O)N(C4CCCCC4)C(=O)C32)cc1` (stereo not given): the composite z-score in [1] is 1.42; in experiment [3], -0.146; in [4], 1.21; in experiment [5], 0.651; in [6] it was 0.351; in experiment [7], -0.0248. Further, the composite z-score was determined as 0.42 in experiment [8]; 1.22 in [9]; 1.72 in experiment [10]; 0.906 with Albumin (Bos taurus); 0.391 in [12]; 0.0992 in experiment [13]. Moreover, the composite z-score in experiment [14] is 0.689; in [15], 2.13; in experiment [16], 0.414; with Sam68 (KHDRBS1), 1.31; in experiment [17], 0.212; in experiment [18], 1.16. For the same compound, the z-score in experiment [2] was -0.581. In addition, the composite Z-score in experiment [11] is -0.247 (inactive).
